Our source for the PBM binding z-score values is the supplement of paper PMC6555819.

The test system of the experiment is VDR:RXRa (NR concentration 270 nM, RXRa partner concentration 90 nM). As to the kind of experiment: PBM binding z-score (relative to random genomic background probes); higher = stronger binding; sequences stand for … in GC…GCGATTGACAGCGTAGAATGAAGG
The method, then: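 Protein-binding microarray (Agilent 4x180K custom design, double-stranded 60-nt probes: 5' GC cap, 34-nt variable region, 24-nt constant primer region; full probe sequence given). Purified or IVT nuclear receptor:RXRα heterodimers (3:1 NR:RXRα, mostly 270:90 nM) or homodimers were incubated for 1 h in PBS with 2% milk and no ligand, then detected with Alexa488 antibodies. Fluorescence from o1-orientation probes (~5 replicates averaged) was converted to z-scores against 500 random hg19 background probes. Variable regions are seed direct-repeat (DR0–DR5) sites, all their single-nucleotide variants and half-site ablations.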
AGAACGAGGGCACGCTGAGTTGATACCAGAGTAG registered a PBM binding z-score of 2.23.

In turn, CCTACTGCGCCATTCAGAGGTCATTGATCATATG gave a PBM binding z-score of 3.85.

Take CAAACTAGGTCAAGGTCCAAGTCGGTTTGTGCCA: the PBM binding z-score stood at 2.18.

In turn, TTGAGTAGGTTACCAATGGGGCATTCAGCTTTCT came in with a PBM binding z-score of 0.365.

AGTCAAAGTTCAGGACTAGGTAACGTAAAGCACG yielded a PBM binding z-score of 2.4.

The sequence TAGGCTAGGTCAGATCGGGCCAGTATACGCTATA came in with a PBM binding z-score of 0.927.

In the case of TCTAGTTGGTAAAAGGTCACACACTCGAAATGCG, the PBM binding z-score was found to be 4.89.

As to CCCAGTTGGTCAAGGTCACACACGCTATAGGTAC, the PBM binding z-score is 4.58.

ACTTACGGGTCAACTAGGTTATAGCACGCGTATA: the PBM binding z-score was found to be 5.88.

GCTGCTAGGTCAGGTTGGTCAGGTAACGGGTACG returned a PBM binding z-score of 0.625.

With TCGAGTAGGTTAGTCGGGGCATTCTGCCAACATA, the PBM binding z-score was 2.15.

Consider CCTCAAAGTTCAAGGTAACGTAACAGAAAGCAGC, for which the PBM binding z-score amounted to 4.07.

For the sequence CGAACTAGGTCATCCAGGACAGTGAGTACATTGA, the PBM binding z-score was 5.02.

CCTTACGGGTCACTGACCGGTTATAGCATTTGGA came in with a PBM binding z-score of 3.34.

ATCTCTAGGTAAGACTCAGTTCAGTGCAGAACGC came in with a PBM binding z-score of 0.866.

As for GATCGGAGGACAAGGTCAGAGCTTTGTCCGTAGA, the PBM binding z-score is 1.44.

Turning to ACTCGGAGGAAAAAGGTCAGAGCTACGCCAGTGA, the PBM binding z-score is 2.07.

For the sequence CGTCCAAGGTCAGCAGGTCAGCGAAAGCGACGTG, the PBM binding z-score worked out at 4.26.

In turn, TGAATGAGGTTATAACATCAGGGAACGTTGCAAA displayed a PBM binding z-score of 1.11.

In the case of GCAGACAGGTGAACCGCAGGTAACTCAGGGTGGC, the PBM binding z-score worked out at 0.332.

The sequence ATCGAAAGGTCGAAGGTGAGTAAACCCACCCGAA had a PBM binding z-score of 2.84.

Regarding CCAGACAGGCGAGAAGGTAACTCAGCCTCGATTA, the PBM binding z-score was -0.665.

In turn, TCTTGTAGATCAAAGGTTTAGAAAGCCGAAGCCT displayed a PBM binding z-score of 0.314.

Take ACTAGCAGGCCAACGGTCACTCAAGATTAGTCCG: the PBM binding z-score was -0.505.

Sequence ATCTCGAGGTAACCAAGTTCAGTGAATGCCGAAC displayed a PBM binding z-score of 5.47.

With TCTAGTAGGCCAGAGGGTCACTCAAGAGGTACGG, the PBM binding z-score came out at 1.91.

In turn, GCGACTGGGGCAAAGCAGGGTACCATAAGGTTGG returned a PBM binding z-score of -0.276.

As to GCAGACAGGTGAAATGCAGGTAACTCAGGGTGGC, the PBM binding z-score was -0.417.

For the sequence CATACTAGGTCACGAAAGGTCAAAGTCGAATGAC, the PBM binding z-score is 6.92.

CCTAGTTGGTCAAGGTCATACACGCTATAGGTAC displayed a PBM binding z-score of 4.33.

Consider AGTATGAGGTTATTAAGATCAGGGAATTGCGGTC, for which the PBM binding z-score came out at 2.58.

Sequence ACTTGCGGGTCAACGAGGTTATAGCACGCGTATA yielded a PBM binding z-score of 7.55.

Sequence CCGATTAGTTGACCATAAGGGCAACCGAAGCTCG showed a PBM binding z-score of 0.252.

On to CCTACTGGGCCATTCAGAGTTCATTGATCATATG, for which the PBM binding z-score worked out at 3.5.

In turn, CTCGATAGGTCGTGCTCAGGTGAGTATACCAAAC came in with a PBM binding z-score of 0.637.

Turning to CCTCGGAGGACAACAGGAGGTCAGAGGTGCCAGA, the PBM binding z-score came to 2.28.

The sequence CCTACTGGGCCAAAAAGGTCATTAATGCCGATAA had a PBM binding z-score of 4.53.

For TCTTGTAGATCGAAGGTTAAGAAAGCCGAAGCCT, the PBM binding z-score is 0.313.

For TCATCTAGGTAAAAGGTGAAAGTCGGTGTGGTAA, the PBM binding z-score was determined as 1.5.

In turn, CCTATTAGTTGACCTTAAGGGCAACCGAAGCTCG registered a PBM binding z-score of 3.66.
